JMJD2A Tudor inh – qHTS Assay for Inhibitors of JMJD2A-Tudor Domain. Lysine-specific demethylase 4A (Homo sapiens), O75164. AlphaScreen JMJD2A-Tudor / H3K4me3 peptide binding. Potency, µM (highest dose often 114 µM), usual class: inhibitors. hit rate 4.4% among 390,000; further: nearly all actives have a fitted effect of over 50% in size
Sfp PPTase inh – qHTS Assay for Inhibitors of Bacillus subtilis Sfp phosphopantetheinyl transferase (PPTase). 4'-phosphopantetheinyl transferase ffp (Bacillus subtilis), Q9F4F7. Biochemical Sfp PPTase activity, qHTS. Potency, µM, usual class: inhibitors. hit rate 3.5% among 310,000. AID 1490, 2009;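 further: the enzyme is Sfp with the accession as filed and its product quenches rhodamine fluorescence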
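Reaction rates are the 30-min fluorescence difference (ex 525, em 598 nm) in wells containing 15 nM Sfp, 5 uM rhodamine-CoA and 12.5 uM BHQ-2-YbbR at pH 7.6 with 10 mM MgCl2.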
12-LOX inh – Primary qHTS assay for inhibitors of human arachidonate 12S-lipoxygenase (ALOX12): Round 2. Polyunsaturated fatty acid lipoxygenase ALOX12 (Homo sapiens), P18054. purified 12hLO, xylenol orange hydroperoxide absorbance. Potency, µM (series often up to 108 µM), hits mostly inhibitors. hit rate 1.1% among 580,000. AID 1671190, 2021
Target sequence (P18054 whole entry, looked up): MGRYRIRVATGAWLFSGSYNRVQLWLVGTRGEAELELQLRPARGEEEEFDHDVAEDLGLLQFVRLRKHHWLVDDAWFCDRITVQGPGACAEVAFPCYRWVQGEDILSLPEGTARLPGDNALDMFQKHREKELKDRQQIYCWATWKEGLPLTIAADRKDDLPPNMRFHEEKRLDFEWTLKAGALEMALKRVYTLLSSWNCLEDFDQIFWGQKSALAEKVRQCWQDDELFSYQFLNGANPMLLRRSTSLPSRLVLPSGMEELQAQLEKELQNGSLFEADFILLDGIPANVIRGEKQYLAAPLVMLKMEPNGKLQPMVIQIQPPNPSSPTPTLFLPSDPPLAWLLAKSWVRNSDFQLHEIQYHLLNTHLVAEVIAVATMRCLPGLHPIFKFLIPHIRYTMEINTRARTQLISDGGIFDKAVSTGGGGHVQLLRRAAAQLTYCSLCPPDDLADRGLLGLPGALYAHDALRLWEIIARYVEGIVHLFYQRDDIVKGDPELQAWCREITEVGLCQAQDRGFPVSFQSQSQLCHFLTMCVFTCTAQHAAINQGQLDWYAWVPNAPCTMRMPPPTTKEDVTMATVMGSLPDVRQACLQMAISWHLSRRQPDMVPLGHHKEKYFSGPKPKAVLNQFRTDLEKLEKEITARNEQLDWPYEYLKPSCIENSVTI
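Purified human 12hLO (150 nM final) in 25 mM Hepes, 0.01% Triton X-100, pH 7.0 was preincubated 15 min at room temperature with compound. Then 40 uM arachidonic acid was added, 30 min. Hydroperoxide was read by Fe-XO absorbance ratio 573/405 nm.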
HP1b binding inh – HTS for Inhibitors of HP1-beta Chromodomain Interactions with Methylated Histone Tails | Chromobox protein homolog 1 (Homo sapiens), P83916 | AlphaScreen HP1-beta / biotin-H3K9me3 peptide binding | Potency, µM (series often up to 114 µM), hits mostly inhibitors | hit rate 0.56% among 390,000; further: nearly all actives have a fitted effect of over 70% in size
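HP1-beta protein (50 nM final) preincubated 30 min at room temperature with biotinylated H3(1-18)K9me3 peptide (50 nM) in PBS pH 7.4, 0.01% Tween-20, then compound added for 30 min. AlphaScreen streptavidin donor/nickel chelate acceptor beads (10 ug/mL final), 30 min dark, luminescence read.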
BAZ2B inh – qHTS Assay for Inhibitors of BAZ2B | Bromodomain adjacent to zinc finger domain protein 2B (Homo sapiens), Q9UIF8 | Potency, µM (highest dose often 114 µM), hits mostly inhibitors | hit rate 4.4% among 360,000 | AlphaScreen BAZ2B-H3K14Ac peptide displacement; further: nearly all actives have a fitted effect of over 60% in size
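In this displacement format the biotinylated H3(5-23) peptide acetylated at Lys14 serves as ligand at 50 nM, with BAZ2B at 50 nM in PBS pH 7.4 containing 0.01% Tween-20. Donor and acceptor beads are 10 ug/mL final.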
G9a block – qHTS Assay for Inhibitors of Histone Lysine Methyltransferase G9a; Histone-lysine N-methyltransferase EHMT2 (Homo sapiens), Q96KQ7; G9a H3K9 monomethylation, AlphaScreen, 2 h; Potency, µM (top dose mostly 102 µM), hits mostly inhibitors; hit rate 8.8% among 350,000; further: nearly all actives have a fitted effect of over 75% in size
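Quantitative HTS format: methyltransferase activity on a biotin-tagged H3K9 peptide is measured by AlphaScreen, using a rabbit anti-monomethyl-H3K9 antibody with streptavidin donor and anti-IgG acceptor beads. Final levels are 20 nM enzyme, 500 nM peptide, 20 uM SAM; 2 h RT.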
A number is an active result; [ ] = another dose, or the depositor's remark. Compounds with a hit are over-represented: about 8.7% of the library has one in this group of screens. The call rests on the fitted dose curve; in most records, active means well fitted curve in the direction sought with a large enough effect; inconclusive means small, poorly fitted or top-dose-only effect, or another doubt; inactive means no such curve, though single readings can be large; an effect the other way counts as inactive or inconclusive.

For CCCCC(=O)OC1=C(C(C)=O)N(Cc2ccccc2)S(=O)(=O)c2ccccc21 the results were JMJD2A Tudor inh 79.4µM, 12-LOX inh inactive, HP1b binding inh inactive, BAZ2B inh inconclusive and G9a block inconclusive.
`Cc1ccc(N2C(=O)C3C4C=CC(C4)C3C2=O)cc1C` (stereo not drawn) gave JMJD2A Tudor inh inactive, Sfp PPTase inh inactive, 12-LOX inh inactive, HP1b binding inh inactive, BAZ2B inh inactive and G9a block inactive.
CCN1CCN(c2nc3ccccc3nc2C(C#N)S(=O)(=O)c2ccc(OC)cc2)CC1 (stereo not drawn) was read as 12-LOX inh 18µM.
Screening CCN(CC)C(=O)C1CCCN(C/C=C/c2ccccc2)C1 (stereo not drawn) returned JMJD2A Tudor inh 4.47µM, Sfp PPTase inh inactive, 12-LOX inh inactive, HP1b binding inh inconclusive, BAZ2B inh 56.2µM and G9a block 10µM.
`Cc1ncsc1CN(C)C1CCc2nn(CC3CC3)c(=O)n2CC1` (stereo not drawn) gave 12-LOX inh inactive.
For CCCSC1=N/C(=C\C=C\c2ccco2)C(=O)S1 the results were JMJD2A Tudor inh 15.8µM, Sfp PPTase inh 31.6µM, 12-LOX inh inconclusive, HP1b binding inh 35.5µM, BAZ2B inh 11.2µM and G9a block 14.1µM.
`COc1cc(C(=O)OCCO)ccc1OCc1ccc(Cl)cc1` gave 12-LOX inh inactive.
`Cc1ccc(-n2[nH]c(CSc3nnnn3-c3ccccc3)cc2=O)cc1` gave 12-LOX inh 50µM.
`Cn1c(SCc2cccnc2)nc2c(c1=O)SCC2` gave JMJD2A Tudor inh inactive, Sfp PPTase inh inactive, 12-LOX inh inactive, HP1b binding inh inactive, BAZ2B inh inconclusive and G9a block inactive.
For CCCCC1CCC(C(=O)Nc2ccc(S(=O)(=O)Nc3nccs3)cc2)CC1 (stereo not drawn) the results were JMJD2A Tudor inh inactive, Sfp PPTase inh inactive, HP1b binding inh inactive, BAZ2B inh inactive and G9a block 45µM.
C=CCNc1nc(C(=O)OCC(=O)Nc2cc(S(C)(=O)=O)ccc2Cl)cs1 was read as JMJD2A Tudor inh inactive, 12-LOX inh inactive, HP1b binding inh inactive, BAZ2B inh inactive and G9a block 45µM.
Cc1cc(C(=O)CSCCCn2c(=O)[nH]c3ccccc32)c(C)n1C was read as JMJD2A Tudor inh 50µM, Sfp PPTase inh inactive, 12-LOX inh inconclusive, HP1b binding inh inactive, BAZ2B inh inconclusive and G9a block inactive[12.7 µM].
`CN(C)S(=O)(=O)c1cccc(NC(=O)c2cc(=O)[nH]c(=O)[nH]2)c1` gave JMJD2A Tudor inh inconclusive, Sfp PPTase inh inconclusive, 12-LOX inh inactive, HP1b binding inh inactive, BAZ2B inh inconclusive and G9a block 1.12µM.
`CCn1cnnc1CCNC(=O)c1cc(-c2ccc(C)cc2)nc2ccccc12` gave 12-LOX inh inactive.
`O=S(=O)(Nc1nc2ccccc2nc1N1CCN(CCO)CC1)c1cc(F)ccc1F` gave JMJD2A Tudor inh inactive, 12-LOX inh inactive, HP1b binding inh inactive, BAZ2B inh inactive and G9a block 7.1µM.
O=C(COc1cccc2ccccc12)Nc1ccc(Cl)cc1C(=O)O was read as JMJD2A Tudor inh inactive, Sfp PPTase inh inactive, 12-LOX inh inconclusive, HP1b binding inh inactive, BAZ2B inh inactive and G9a block 79.4µM.
`O=C(NCc1ccncc1)C(=O)Nc1nccs1` gave JMJD2A Tudor inh inconclusive, Sfp PPTase inh inactive, 12-LOX inh inactive, HP1b binding inh inactive, BAZ2B inh inconclusive and G9a block 14.1µM.
Screening Cc1n[nH]c(=O)c2c(NC(=O)COC(=O)c3cccc(OC(F)F)c3)oc(C)c12 returned JMJD2A Tudor inh inactive, 12-LOX inh inactive, HP1b binding inh inactive, BAZ2B inh inactive and G9a block 10µM.
`COc1ccc2[nH]cc(CCNC(=O)CCNc3nc(Cl)nc4nc[nH]c34)c2c1` gave 12-LOX inh inactive.
Screening CN(CC1(C)CCOCC1)C(=O)c1ccc2cc[nH]c2c1 returned 12-LOX inh inactive.
`CC/C(=N\Nc1nncc2ccccc12)c1ccc(F)cc1` gave JMJD2A Tudor inh inactive, Sfp PPTase inh inactive, 12-LOX inh inactive, HP1b binding inh inactive, BAZ2B inh inactive and G9a block 40µM.
`CCN(C(=O)CN1C(=O)NC2(CCS(=O)(=O)CC2)C1=O)c1cccc(C)c1` gave 12-LOX inh inactive.
COc1ccc(C2CC(=O)Nc3c2ncn3-c2cccc(C(F)(F)F)c2)cc1OC (stereo not drawn) was read as 12-LOX inh 28.2µM.
`CCOc1ccc(NC(=S)N(CCN2CCOCC2)Cc2ccc3c(c2)CCCN3CC)cc1` gave JMJD2A Tudor inh 35µM, Sfp PPTase inh inactive, 12-LOX inh inactive, HP1b binding inh inconclusive, BAZ2B inh 11µM and G9a block 28µM.
For COCCN=c1scc(-c2cc(OC)ccc2OC)n1/N=C/c1c[nH]c2ccccc12 the results were JMJD2A Tudor inh 40µM, Sfp PPTase inh inactive, 12-LOX inh inconclusive, HP1b binding inh inconclusive, BAZ2B inh 11µM and G9a block 10µM.
For COc1ccc(C(=O)N[C@H]2CO[C@H]3[C@@H]2OC[C@@H]3n2nnnc2-c2cccc(OC)c2)cc1 the results were 12-LOX inh inactive.
Screening C/C(=N\Nc1ccc(Cl)c(C(=O)O)c1)c1cccs1 returned JMJD2A Tudor inh inactive, Sfp PPTase inh inconclusive, 12-LOX inh inactive, HP1b binding inh inactive and BAZ2B inh inactive.
`COc1cc2c(cc1OC)C(CSc1ccccc1C(=O)O)=NC(C)(C)C2` gave JMJD2A Tudor inh inconclusive, Sfp PPTase inh inactive, 12-LOX inh inactive, HP1b binding inh inactive, BAZ2B inh 79µM and G9a block inconclusive.
`COC(=O)c1cc(NS(=O)(=O)c2cc(Br)cc3c2N(C(C)=O)CC3)cc(C(=O)OC)c1` gave JMJD2A Tudor inh inactive, 12-LOX inh inactive, HP1b binding inh inactive, BAZ2B inh 71µM and G9a block inactive.
